NPC1 promoter act: qHTS Assay for NPC1 Promoter Activators; Huh7 NPC1 promoter luciferase reporter, 24 h; Potency, µM (doses to about 9.22 µM), actives largely listed as activators; 320,000 compounds, 2.4% hits; AID 485313, 2010; also: nearly all actives have a fitted effect of over 60% in size
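In 1536-well qHTS, Huh7 cells harboring an NPC1 promoter–luciferase construct received compound for 24 h; activation was quantified by luminescence following luciferase reagent addition.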
ELG1 genotox: qHTS screen for small molecules that induce genotoxicity in human embryonic kidney (HEK293T) cells expressing luciferase-tagged ELG1 | HEK293T ELG1-luciferase reporter, luminescence, 16 h | Potency, µM (series often up to 46 µM), hits mostly activators | 330,000 compounds, 1.3% hits; also: nearly all actives have a fitted effect of over 60% in size
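Reporter readout depends on ELG1 protein level, which increases with genetic stress. After 16 hr compound exposure at 37 °C, luciferase activity was quantified using ONE-Glo.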
SMN2 splice up: qHTS Assay for Enhancers of SMN2 Splice Variant Expression. HEK293 SMN2-luciferase splicing reporter, luminescence, 30-36 h. Potency, µM (series often up to 46.1 µM), usual class: activators. 210,000 compounds, 2.8% hits. AID 1458, 2008; also: nearly all actives have a fitted effect of over 55% in size
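HEK293 cells carry an SMN2 minigene-luciferase reporter in which exon 7 inclusion puts luciferase in frame. Cells were seeded at 2000 cells/well, attached for 10-12 hours, then exposed to compounds for 30-36 hours at 37C before ONE-Glo luminescence.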
ELG1 repair inh: qHTS screen for small molecules that inhibit ELG1-dependent DNA repair in human embryonic kidney (HEK293T) cells expressing luciferase-tagged ELG1. HEK293T ELG1-luciferase reporter, luminescence, 16 h; DNA damage induced by 5-fluorouridine. Potency, µM (highest dose often 46.1 µM), actives largely listed as inhibitors. 330,000 compounds, 2.3% hits. AID 504467, 2011; also: nearly all actives have a fitted effect of over 55% in size
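Luminescence from the luciferase reporter, measured 30 min after ONE-Glo reagent at room temperature, was the read-out. Beforehand, 2,000 cells per well were exposed for 16 hr at 37 °C to 5-fluorouridine together with compound or vehicle.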
Rab9 promoter act: qHTS Assay for Rab9 Promoter Activators | Huh7 Rab9 promoter-luciferase reporter, luminescence, 24 h | Potency, µM (highest dose often 9.22 µM), hits mostly activators | 320,000 compounds, 2.8% hits | AID 485297, 2010; also: nearly all actives have a fitted effect of over 60% in size
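Promoter activation is measured as luciferase luminescence in Huh7 cells stably transfected with a Rab9 promoter–luciferase construct, following 24 h compound exposure at 37 °C and 10 min reagent incubation at ambient temperature.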
FLuc modulator: qHTS profiling assay for firefly luciferase inhibitor/activator using purifed enzyme and Km concentrations of substrates (counterscreen for miR-21 project); Luciferin 4-monooxygenase (Photinus pyralis), P08659; purified FLuc, Km substrates, luminescence inhibition; Potency, µM (titrated, usually from 57.5 µM), usual class: inhibitors; 360,000 compounds, 6.9% hits; AID 588342, 2011; also: nearly all actives have a fitted effect of over 55% in size
Target sequence (P08659 whole entry, looked up): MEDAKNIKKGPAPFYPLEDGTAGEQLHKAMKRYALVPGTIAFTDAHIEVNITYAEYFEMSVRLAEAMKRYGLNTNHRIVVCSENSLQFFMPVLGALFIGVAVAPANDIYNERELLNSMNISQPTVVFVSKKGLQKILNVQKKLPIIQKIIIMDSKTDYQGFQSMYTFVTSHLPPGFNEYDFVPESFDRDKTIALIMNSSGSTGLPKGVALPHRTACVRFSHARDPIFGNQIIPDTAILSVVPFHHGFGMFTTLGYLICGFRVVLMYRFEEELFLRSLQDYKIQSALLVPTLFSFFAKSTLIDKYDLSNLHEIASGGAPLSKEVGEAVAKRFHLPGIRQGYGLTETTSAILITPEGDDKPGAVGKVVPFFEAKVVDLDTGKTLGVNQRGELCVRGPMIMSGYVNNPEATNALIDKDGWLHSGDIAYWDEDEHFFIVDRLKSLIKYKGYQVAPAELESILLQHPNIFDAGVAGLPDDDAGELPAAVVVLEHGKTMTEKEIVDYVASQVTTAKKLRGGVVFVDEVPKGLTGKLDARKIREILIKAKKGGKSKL
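Biochemical qHTS of compounds, final roughly 60 µM downward over six points, against 10 nM purified firefly luciferase using Km concentrations of substrates (10 uM D-luciferin, 10 uM ATP) in Tris acetate pH 7.5 buffer; luminescence output.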
Of the large screens only hits and unclear results are named; the others gave an inactive call. An excerpt weighted towards active compounds, which were near 9.3% of everything screened. Calls follow the shape of the dose curve; as a rule, active = well fitted curve in the direction sought with a large enough effect; inconclusive = small, poorly fitted or top-dose-only effect, or another doubt; inactive = no such curve, though single readings can be large; an effect the other way counts as inactive or inconclusive.

COc1ccc(C)cc1NC(=O)c1oc2ccc(S(=O)(=O)N3CCC4(CC3)OCCO4)cc2c1C	none (no result: NPC1 promoter act, ELG1 genotox, SMN2 splice up, ELG1 repair inh, Rab9 promoter act)
CCC(=O)Nc1ccc(C(=O)Nc2ccc3c(c2)OCO3)cc1	ELG1 repair inh inconclusive, FLuc modulator inconclusive
O=C1CC(c2ccccc2)Sc2nc3ccccc3n21 (configuration not stated)	ELG1 genotox inconclusive, SMN2 splice up inconclusive, ELG1 repair inh inconclusive, FLuc modulator 4.8µM
O=C(NCc1ccccc1Cl)C1CCC(=O)N(C2CCCC2)C1 (configuration not stated)	none (no result: SMN2 splice up)
O=C(CCS(=O)(=O)c1ccccc1)Nc1cccc(-c2nc3ccccc3s2)c1	NPC1 promoter act inconclusive, ELG1 genotox inconclusive, ELG1 repair inh inconclusive, Rab9 promoter act inconclusive, FLuc modulator 6.7µM
O=C(/C=C/c1ccccc1Cl)NNC(=O)c1cccs1	FLuc modulator inconclusive
Nc1nc2ccc(-c3nc4ccccc4o3)cc2s1	NPC1 promoter act 1.1µM, ELG1 genotox inconclusive, SMN2 splice up 7.9µM, ELG1 repair inh inconclusive, Rab9 promoter act 0.63µM, FLuc modulator 1.3µM
Cc1nc2c(Cl)cccc2[nH]1	none
O=C(COc1ccc(C(=O)c2ccccc2)cc1)NCC1CCCCC1	none
COc1cc(Cl)ccc1OCc1cc(C(=O)N2C[C@]3(C)C[C@H]2CC(C)(C)C3)no1	NPC1 promoter act inconclusive, ELG1 genotox inconclusive, ELG1 repair inh inconclusive, Rab9 promoter act 1.8µM, FLuc modulator 19µM (no result: SMN2 splice up)
CCN(CC)S(=O)(=O)N1CCC(C(=O)NCc2ccco2)CC1	none (no result: SMN2 splice up)
Cc1nnc(NC(=O)c2ccc(N3CCCC3=O)cc2)s1	NPC1 promoter act inconclusive, ELG1 genotox inconclusive, ELG1 repair inh inconclusive, Rab9 promoter act 2.24µM, FLuc modulator 23.9µM (no result: SMN2 splice up)
O=C1CCCC2=C1C1c3ccccc3C(=O)N1c1ccc(C(=O)c3ccccc3)cc1N2 (configuration not stated)	ELG1 repair inh 16µM
CCCCOc1ccc(C(=O)C(CN2CCOCC2)c2ccccc2)cc1 (configuration not stated)	ELG1 repair inh inconclusive
COc1ccc(-c2cc(C(=O)N3CCN(c4ccccc4)CC3)no2)cc1	NPC1 promoter act 2.8µM, ELG1 genotox inconclusive, SMN2 splice up inconclusive, ELG1 repair inh inconclusive, Rab9 promoter act inconclusive, FLuc modulator 6.7µM
COc1ccc(-c2csc(-c3ccc(O)cc3)n2)cc1	ELG1 genotox inconclusive, ELG1 repair inh inconclusive, FLuc modulator 9.5µM (no result: SMN2 splice up)
CCCOc1cccc(C2/C(=C(/O)c3ccc4c(c3)CC(C)O4)C(=O)C(=O)N2CCN2CCOCC2)c1 (configuration not stated)	none (no result: SMN2 splice up)
Cc1cc(NC(=O)c2cccc([N+](=O)[O-])c2)no1	ELG1 repair inh inconclusive (no result: SMN2 splice up)
CCn1cnc2cc(NCc3ccc(N(C)C)cc3)ccc21	ELG1 genotox inconclusive, ELG1 repair inh inconclusive, FLuc modulator inconclusive
CCOC(=O)c1c(C)n(C)c2ccc(OCC(O)Cn3c(C)nc4ccccc43)cc12 (configuration not stated)	ELG1 repair inh 11.6µM
Cc1cccc(NC(=O)c2ccccc2C(=O)O)c1	none
Cn1cnnc1SCc1ccc(-c2ccc(Br)cc2)o1	FLuc modulator inconclusive
CNC(=O)c1[nH]nc2c1CCc1cc(OC)ccc1-2	NPC1 promoter act inconclusive, ELG1 genotox inconclusive, ELG1 repair inh inconclusive, Rab9 promoter act 5µM, FLuc modulator 17µM (no result: SMN2 splice up)
COC(=O)c1ccccc1NC(=O)Nc1cc(C(C)(C)C)on1	NPC1 promoter act 2µM, ELG1 genotox 16µM, ELG1 repair inh inconclusive, Rab9 promoter act 0.89µM (no result: SMN2 splice up)
C(=N\n1cnnc1)/c1nc2ccccc2[nH]1	none
O=C(Nc1cc2ccc(O)cc2oc1=O)c1ccccc1	FLuc modulator 5.4µM (no result: NPC1 promoter act, ELG1 genotox, SMN2 splice up, ELG1 repair inh, Rab9 promoter act)

Compound activity: PubChem, National Center for Advancing Translational Sciences (NCATS)
